# Measured values: PubChem BioAssay AID624125 (The Scripps Research Institute Molecular Screening Center, 2012)
# Values joined by “and” are separate entries in the source; they are usually repeats but may differ in a detail not shown here. Equal entries are not always repeated. About 2,600 (0.72%) of roughly 360,000 compounds were called active.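 Rule for the calls: active = inhibition above its plate's cutoff, the mean inhibition of sample wells plus 3 SD (cut at about 27% in these data); inactive = the rest.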 Shown is part of a subset that was picked to be rich in actives. Some structures have more than one record in an assay (separate samples or runs), and their calls can disagree.
# Target: Muscarinic acetylcholine receptor M4 (Homo sapiens) (UniProt P08173)
# Sequence (P08173 whole entry, looked up): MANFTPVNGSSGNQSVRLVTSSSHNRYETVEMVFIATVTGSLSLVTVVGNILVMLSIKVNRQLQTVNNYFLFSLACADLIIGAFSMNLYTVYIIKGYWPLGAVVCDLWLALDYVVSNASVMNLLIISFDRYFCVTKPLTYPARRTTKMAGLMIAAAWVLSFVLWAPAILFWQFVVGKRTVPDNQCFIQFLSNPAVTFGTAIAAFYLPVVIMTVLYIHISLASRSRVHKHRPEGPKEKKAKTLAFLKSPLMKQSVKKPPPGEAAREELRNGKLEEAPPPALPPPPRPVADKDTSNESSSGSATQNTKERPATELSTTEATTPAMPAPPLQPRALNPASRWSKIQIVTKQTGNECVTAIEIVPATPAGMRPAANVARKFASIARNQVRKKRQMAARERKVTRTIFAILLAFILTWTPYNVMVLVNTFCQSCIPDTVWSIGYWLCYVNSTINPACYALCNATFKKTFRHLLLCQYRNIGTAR
# Assay: CHRM4 blockers of acetylcholine calcium response – CHO cells, Fluo-8 calcium fluorescence, primary screen (AID 624125);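 note: 0% = acetylcholine EC80 with DMSO and 100% = DMSO without agonist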
# Conditions: CHO-hM4 cells, ACh EC80, Fluo-8 calcium fluorescence; at 3 µM; stronger effect = higher value
row,Compound,inhibition
1,CCN(CC)P(=O)(C(NC(=O)OC)C(F)(F)C(F)(F)C(F)(F)C(F)F)N(CC)CC (centres undefined),2.64% (inactive)
2,CN(Cc1cc2cc(F)ccc2[nH]1)Cc1nc(-c2cnccn2)no1,-8.36% (inactive)
3,O=C(CSCc1c(F)cccc1Cl)NCC1CCCO1 (centres undefined),-3.01% (inactive)
4,CCOC(=O)C1C(C)C(C(C)(C)C)N(S(=O)(=O)c2ccc(C)cc2)C1c1ccccc1 (centres undefined),37.7% (active)
5,CCN(CC)Cc1nc2sc(C)c(C)c2c(=O)[nH]1,34.7% (active)
6,COC(=O)c1ccccc1NC(=O)CN(Cc1ccc(Cl)cc1)S(C)(=O)=O,1.99% (inactive)
7,COc1ccc(Cl)cc1C=CC=NNC(=O)c1ccncc1,-14.8% (inactive)
8,O=C(CSc1ccc([N+](=O)[O-])cn1)Nc1ccc(N2CCOCC2)cc1,-3.21% (inactive)
9,CC(C)CCNC(=O)c1[nH]c(C(F)(F)F)nc1-c1ccccc1,2.39% (inactive)
10,CCCCCC(O)(CCN1CCCCC1)c1ccccc1 (centres undefined),98.9% (active)
11,O=C(c1ccccc1F)N1CCN(S(=O)(=O)c2ccc(Br)cc2)CC1,3.23% (inactive)
12,O=[N+]([O-])c1cc(S(=O)(=O)CCCN2CCOCC2)ccc1F,-17.3% (inactive)
13,C=CCn1cc(Cl)cc(C(=O)Nc2ccccc2)c1=O,1.16% (inactive)
14,CCOC(=O)[C@H]1[C@H]2COc3cc(OC)ccc3[C@@H]2N2C(=O)CN(Cc3ccc(Cl)cc3)C(=O)[C@@]12C,2.23% (inactive)
15,COc1ccc(C(CCN(Cc2ccc(OC)c(OC)c2)C(=O)CCl)c2ccccc2)cc1 (centres undefined),-0.52% (inactive)
16,COC(=O)c1sccc1NC(=O)CC1C(=O)NCCN1C(=O)Nc1ccc(F)cc1F (centres undefined),-7.71% (inactive)
17,CC(C)CCN1C(=O)c2ccc(C(=O)Nc3cccc(S(N)(=O)=O)c3)cc2C1=O,4.89% (inactive)
18,O=C(Cc1ccc(Cl)cc1)NC(=S)Nc1ccccc1O,59% (active)
19,COc1cccc(OCC(=O)NNC(=O)c2cnccn2)c1,12.6% (inactive)
20,COc1ccc(C(O)(C2CCCCC2)C(CN2CCCC2)c2ccccc2)cc1 (centres undefined),5.79% (inactive)
21,CCOC(=O)[C@H]1[C@H]2COc3ccc(C)cc3[C@@H]2N2C(=O)CN(Cc3ccc(F)cc3)C(=O)[C@@]12C,56.2% (active)
22,COc1cccc(/C=N/Nc2cc(C)nc(-c3ccccc3O)n2)c1O,28.3% (active)
23,Nc1scc[n+]1Cc1cccc2cccnc12,-7.43% (inactive)

row,Compound,inhibition
1,COc1ccc(NC(=O)C[C@H]2C(=O)N(CCc3ccccc3)C[C@@H]2C)cc1,-7.17% (inactive)
2,C[C@H]1[C@H]2c3nc4ccccc4n3C[C@H]1ON2C1CCCCC1,-2.5% (inactive)
3,NC(=O)c1cc(S(=O)(=O)NCCCc2ccco2)cs1,3.61% (inactive)
4,Cc1ccc(C)c(N2CCN(C(=O)CCc3nc(-c4cccc(C(F)(F)F)c4)no3)CC2)c1,-9.53% (inactive)
5,CC(C)=CCCC1(C)C=Cc2c(ccc3c2[nH]c2cc(O)c(C)cc23)O1 (centres undefined),-7.94% (inactive)
6,CC(C)(O)C#Cc1ncc(C(F)(F)F)cc1Cl,3.84% (inactive)
7,ON=C1/C(=N\O)CC2(C/C1=N/O)OCCO2,10.7% (inactive)
8,O=C1Nc2c(Br)cc(Br)cc2C1(O)N1CCOCC1 (centres undefined),-12% (inactive)
9,CCOC(=O)c1ccccc1NC(=O)COC(=O)CCC(=O)N1CCOCC1,2.73% (inactive)
10,CSCCC(NS(=O)(=O)c1ccccc1F)C(=O)N1CC=C(c2ccccc2)CC1 (centres undefined),3.15% (inactive)
11,O=C(CSCc1ccc([N+](=O)[O-])cc1)Nc1cccc(C(=O)Nc2ccccc2C(=O)O)c1,7.83% (inactive)
12,COC(=O)c1cc(N2CCNCC2)nc2ccccc12,6.45% (inactive)
13,Cc1cc2cc(CNC(=O)c3ccc(S(=O)(=O)N4CCOCC4)cc3)ccc2[nH]1,28.9% (active)
14,Cc1ccc(C)c(N2CCN(C(=O)CCCCCn3c(=S)[nH]c4ccc(N5CCOCC5)cc4c3=O)CC2)c1,33.6% (active)
15,Nc1nnc(SCC(=O)Nc2ccc3nc(SCC(=O)Nc4ccccc4)sc3c2)s1,40.5% (active)
16,CCOC(=O)[C@]12CCCC=C1N(CCC1=CCCCC1)C(=O)[C@H](CC(=O)NCCCOC)C2,-3.81% (inactive)
17,COCCn1c(SCC(=O)Nc2ccc(F)cc2F)nc2c(c1=O)SCC2,-3.44% (inactive)
18,CSc1nc2nc(-c3cccc(C(F)(F)F)c3)ccn2n1,-1.52% (inactive)
19,CC1(C)CC(N2CCN(C(c3ccccc3)c3ccccc3)CC2)=CC(=[N+]2CCCCC2)C1,56.8% (active)
20,CN(C)Cc1ccc(F)cc1Sc1cc(Cl)ccc1Cl,43.8% (active)
21,CCCN1C(=O)C(NC(C)=O)c2cc(OC)ccc21 (centres undefined),13.9% (inactive)
22,O=C1C(=O)N(CCCO)C(c2ccccc2)/C1=C(\O)c1ccc(Br)cc1 (centres undefined),3.51% (inactive)
23,COc1ccc(OCC(=O)Nc2cc(C)c(Cl)cc2OC)c([N+](=O)[O-])c1,-4.9% (inactive)

row,Compound,inhibition
1,CC1CCCCC1NC(=O)CN1CCC(O)(c2ccc3c(c2)OCO3)CC1 (centres undefined),-5.57% (inactive)
2,Cc1ccc(CN2CCN(Cc3ccc4ncccc4c3)CC2CCO)cc1 (centres undefined),-9.31% (inactive)
3,O=C(OCc1nnc(-c2ccccc2)o1)c1ccc2c(c1)C(=O)N(CCc1ccccc1)C2=O,-2.43% (inactive)
4,O=C1C(Cl)=C(Oc2ccccc2)C(=O)c2ccccc21,43.5% (active)
5,COCCN1C(=O)C(=O)/C(=C(/O)c2ccc(S(=O)(=O)N3CCCCC3)cc2)C1c1ccc(OC)c(OC)c1 (centres undefined),-5.56% (inactive)
6,Cc1cccc(NS(=O)(=O)c2ccc(C)c(C(=O)NCc3cccnc3)c2)c1,-6.05% (inactive)
7,CCN(CCCCOC(=O)c1ccc(OC)c(OC)c1)C(C)Cc1ccc(OC)cc1 (centres undefined),61.6% (active)
8,CCOCCCNC(=O)C(NC(=O)c1ccc(=O)[nH]c1)c1ccc(C)cc1 (centres undefined),-5.59% (inactive)
9,COc1ccccc1C(CNC(=O)c1ccc(C)c(S(=O)(=O)N2CCCCC2)c1)N(C)C (centres undefined),51.6% (active)
10,Cn1nccc1C(=O)NC1CCCc2c1cnn2-c1ccc(F)cc1F (centres undefined),4.7% (inactive)
11,C[N+]1(CC(O)COc2ccccc2)CCN(C(=O)c2ccc([N+](=O)[O-])cc2)CC1 (centres undefined),-5.14% (inactive)
12,O=C(C1CCCO1)N1CCN(C(=S)Nc2cccc(Cl)c2)CC1 (centres undefined),0.97% (inactive)
13,COc1ccc(C(CNC(=O)c2cccc(S(=O)(=O)Nc3ccc(Br)cc3)c2)N(C)C)cc1 (centres undefined),1.87% (inactive)
14,COc1cccc(CC(=O)N2CCCC(CCC(=O)N3CCN(c4ccccn4)CC3)C2)c1 (centres undefined),-6.8% (inactive)
15,CN(CC#CCC(c1ccccc1)c1ccccc1)C(C)(C)C,78.5% (active)
16,CN(C(=O)CSc1nnc(-c2ccc3c(c2)OCO3)o1)C1CCS(=O)(=O)C1 (centres undefined),0.5% (inactive)
17,Cc1nc2c(OCc3cccc(Cl)c3)cccn2c1N(C)CC1CC1,8.19% (inactive)
18,C[C@H]1CN([C@@H](C)CO)C(=O)Cc2cc(NC(=O)Cc3ccccc3)ccc2O[C@H]1CN(C)S(=O)(=O)c1cccs1,35.1% (active)
19,CC1(C(=O)NS(=O)(=O)c2ccccc2Cl)CCN1C(=O)c1cccc(F)c1 (centres undefined),3.33% (inactive)
20,CCOC(=O)C1C(c2ccc(O)cc2)NC(=O)NC1(O)C(F)(F)F (centres undefined),5.66% (inactive)
21,CN1CCN(C(=O)N2c3ccccc3CCc3ccccc32)CC1,51% (active)
22,CN(C)c1ccc(CNC23CN4CN(CN(C4)C2)C3)cc1,3.33% (inactive)
23,C=C(C)c1cccc(C(C)(C)NC(=O)N2CCN(c3ncccn3)CC2)c1,6.08% (inactive)

row,Compound,inhibition
1,Cc1cccc(NC(=O)c2nc(S(=O)(=O)Cc3ccccc3)ncc2Cl)c1,51.3% (active)
2,COc1ccc(NC(=O)CCn2ccnc2)c(OC)c1,4.14% (inactive)
3,CO/N=C(\C(=O)N[C@@H]1C(=O)N2C(C(=O)O)=C(COC(C)=O)CS[C@H]12)c1csc(N)n1 (stereo in doubt),-6.4% (inactive) and 79.2% (active) and 82.7% (active)
4,Nc1cc2c(cc1Br)-c1ccc(F)cc1C2=O,-3.7% (inactive)
5,CCCNC(=O)C[C@@H]1CC[C@@H]2[C@H](COC[C@H](O)CN2C(=O)c2cc(Cl)cc(Cl)c2)O1,2.23% (inactive)
6,C=C(C)CNC(=S)Nc1ccc(S(=O)(=O)Nc2cnc3ccccc3n2)cc1,2.87% (inactive)
7,COc1ccccc1NC(=O)COC(=O)Cc1ccc(S(=O)(=O)N2CCCCC2)s1,-3.41% (inactive)
8,Cc1ccc(S(=O)(=O)N2CCCCC2)cc1NC(=O)CCNC(=O)c1ccccc1Cl,-5.04% (inactive)
9,CCc1nc2c(OCc3ccc(Cl)cc3Cl)cccn2c1N(C)C(=O)C(C)C,-17.6% (inactive)
10,CCCC(=O)N1CCC1(C)C(=O)Nc1ccc(-n2cncn2)cc1 (centres undefined),-7.42% (inactive)
11,CCc1cccc(NC(=O)COC(=O)c2cc(=O)c3ccccc3o2)c1,-0.31% (inactive)
12,CCOCCCN1C(=O)CN(C2CCCCC2)C(=O)C1c1ccc(OCC)c(OC)c1 (centres undefined),5.54% (inactive)
13,Cc1cccc(CSc2nnc(C)c(=O)n2N)c1,-5.35% (inactive)
14,O=C(CS(=O)(=O)Cc1ccccc1)Nc1cccnc1,-2.16% (inactive)
15,Clc1cccc(Cl)c1Cn1nnc(-c2cccs2)n1,-3.16% (inactive)
16,OCCC1CN(Cc2ccc3nsnc3c2)CCN1C1CCCC1 (centres undefined),47.5% (active)
17,O=C1CCCC(O)=C1N=Nc1ccc2ncsc2c1,9.09% (inactive)
18,CCOC(=O)C1(Cc2ccccc2C)CCCN(C(=O)CN2C(=O)CSC2=O)C1 (centres undefined),4.46% (inactive)
19,Cc1ccc(C)c(NC(=O)C(OC(=O)c2ccc(C)s2)c2ccccc2)c1 (centres undefined),-13.1% (inactive)
20,COC(=O)c1ccc2nc(-c3ccccc3)c(Cc3ccc(OC)cc3C)n2c1,11.4% (inactive)
